This note sets out measurements from publication PMC4336329 (PLoS ONE, 2015).

The campaign covered roughly 310,000 compounds. About 2,200 (0.71%) showed an effect of 50% or more. Effects have a minus sign here. The sample as a whole holds a higher share of strong results than the screen did.

In this assay the target is human ether-à-go-go-related gene (hERG) potassium channel (human, UniProt Q12809). Nature of the assay: primary screen, population patch clamp on CHO cells stably expressing hERG; higher = less effect of the substance.
human ether-à-go-go-related gene (hERG) potassium channel, sequence (Q12809 whole entry, looked up): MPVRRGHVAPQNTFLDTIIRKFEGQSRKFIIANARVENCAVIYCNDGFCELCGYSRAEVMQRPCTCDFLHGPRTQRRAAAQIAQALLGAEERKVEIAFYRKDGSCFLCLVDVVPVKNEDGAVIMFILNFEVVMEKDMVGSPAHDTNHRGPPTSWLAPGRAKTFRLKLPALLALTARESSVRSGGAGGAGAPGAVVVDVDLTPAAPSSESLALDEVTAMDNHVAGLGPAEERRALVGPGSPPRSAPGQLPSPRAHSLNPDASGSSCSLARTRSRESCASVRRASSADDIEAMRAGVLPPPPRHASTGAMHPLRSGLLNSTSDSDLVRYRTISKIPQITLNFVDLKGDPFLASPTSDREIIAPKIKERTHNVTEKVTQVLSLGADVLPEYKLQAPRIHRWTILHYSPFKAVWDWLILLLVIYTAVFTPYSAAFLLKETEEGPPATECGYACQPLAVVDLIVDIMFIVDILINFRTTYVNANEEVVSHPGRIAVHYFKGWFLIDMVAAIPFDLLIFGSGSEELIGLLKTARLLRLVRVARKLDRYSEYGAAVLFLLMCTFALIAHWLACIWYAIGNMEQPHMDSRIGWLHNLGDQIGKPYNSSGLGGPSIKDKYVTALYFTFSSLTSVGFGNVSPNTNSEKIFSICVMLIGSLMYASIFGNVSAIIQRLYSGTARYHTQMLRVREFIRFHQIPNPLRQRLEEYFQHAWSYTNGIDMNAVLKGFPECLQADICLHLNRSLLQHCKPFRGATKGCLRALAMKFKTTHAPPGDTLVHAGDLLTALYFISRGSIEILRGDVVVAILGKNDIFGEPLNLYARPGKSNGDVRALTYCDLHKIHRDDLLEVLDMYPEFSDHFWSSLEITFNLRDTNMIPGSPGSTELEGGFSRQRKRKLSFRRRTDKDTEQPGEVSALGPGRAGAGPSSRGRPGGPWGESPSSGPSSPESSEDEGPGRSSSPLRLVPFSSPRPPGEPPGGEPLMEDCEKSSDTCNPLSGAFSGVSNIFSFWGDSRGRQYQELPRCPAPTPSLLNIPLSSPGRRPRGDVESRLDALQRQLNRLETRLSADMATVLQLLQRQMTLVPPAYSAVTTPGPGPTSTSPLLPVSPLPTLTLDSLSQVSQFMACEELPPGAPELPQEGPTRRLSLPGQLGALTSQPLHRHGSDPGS
On to `Cc1ccc(CN2C(=O)CCC2C(=O)NCc2ccccc2Cl)cc1` (stereo not drawn), for which the “hERG current change (%, negative = inhibition) at 1uM” value is on record as 7.62%.

As for `O=P(C(Cl)Cl)(N1CCOCC1)N1CCOCC1`, the “hERG current change (%, negative = inhibition) at 1uM” value is 17.8%.

Regarding `CCOC(=O)c1ccc(NC(=O)Nc2cccc(C)n2)cc1`, the “hERG current change (%, negative = inhibition) at 1uM” value is recorded as 10%.

Turning to `Cn1c(N)c(C(=O)COC(=O)CCCOc2ccc(Cl)cc2Cl)c(=O)n(C)c1=O`, the “hERG current change (%, negative = inhibition) at 1uM” value is on record as 16%.

As to `O=C(O)C1CCCN1c1nc(-c2ccc(Cl)c(Cl)c2)cc(C(F)(F)F)n1` (stereo not drawn), the “hERG current change (%, negative = inhibition) at 1uM” value is listed as 7.97%.

Turning to `Cc1nn(C)c(C(=O)N2CCc3ccccc32)c1Br`, the “hERG current change (%, negative = inhibition) at 1uM” value was 4.79%.

Consider `COCCCNC(=S)N1CCN(c2ccccc2)CC1`, for which the “hERG current change (%, negative = inhibition) at 1uM” value turned out to be 18.3%.

Take `Cc1cc(C=C2C(=O)NC(=O)NC2=O)c(C)n1-c1ccc2c(c1)OCO2`: the “hERG current change (%, negative = inhibition) at 1uM” value is recorded as 13.5%.

Regarding `CNc1ccc(/C=C/C(=O)c2cccc3ccccc23)cc1[N+](=O)[O-]`, the “hERG current change (%, negative = inhibition) at 1uM” value stood at 7.91%.

Consider `CN(C)C(CNC(C(=O)Nc1ccc([N+](=O)[O-])cc1Br)c1ccccc1)c1ccccc1` (stereo not drawn), for which the “hERG current change (%, negative = inhibition) at 1uM” value stood at 11.9%.

For `OC(COc1cccc2ccccc12)CN1CCN(c2ccc(Cl)cc2)CC1` (stereo not drawn), the “hERG current change (%, negative = inhibition) at 1uM” value is on record as -1.91%.

With `Cn1c(Cn2nnc(-c3ccccc3)n2)nnc1SCc1ccccc1Cl`, the “hERG current change (%, negative = inhibition) at 1uM” value worked out at 5.26%.

For `CC(=O)c1nc2ccccc2n1Cc1ccccc1`, the “hERG current change (%, negative = inhibition) at 1uM” value worked out at 9.31%.

Consider `O=C(c1ccc(C(F)(F)F)cc1)C1CCCN(Cc2cccn2-c2ncccn2)C1` (stereo not drawn), for which the “hERG current change (%, negative = inhibition) at 1uM” value is recorded as -88%.

Take `C(=C\CSc1nnnn1-c1ccccc1)/CSc1nnnn1-c1ccccc1`: the “hERG current change (%, negative = inhibition) at 1uM” value is listed as 0.568%.

Turning to `COc1cccc(-n2c(Cc3cc(=O)[nH]c(=O)[nH]3)nnc2SC(C)C)c1`, the “hERG current change (%, negative = inhibition) at 1uM” value was 2.56%.

Turning to `O=C1CCN(CCc2ccccc2)CCN1[C@H](CO)c1ccccc1`, the “hERG current change (%, negative = inhibition) at 1uM” value was -7.26%.

Regarding `COc1ccc(F)cc1C(=O)C1CCCN(Cc2cccn2-c2cccnc2)C1` (stereo not drawn), the “hERG current change (%, negative = inhibition) at 1uM” value is listed as 5.09%.

Regarding `O=C1CC2(CCN(C(=O)c3c(F)cccc3Cl)CC2)Oc2ccccc21`, the “hERG current change (%, negative = inhibition) at 1uM” value was -4.7%.

In the case of `Cc1ccc(C)c2c(N)c3c(nc12)CCCCC3.O=C(O)c1cncc(Br)c1`, the “hERG current change (%, negative = inhibition) at 1uM” value is listed as -51.9%.

As to `COc1cc(OC)c(NC(=O)c2cncn2-c2ccc(F)cc2)cc1Cl`, the “hERG current change (%, negative = inhibition) at 1uM” value is reported as 5.23%.

In the case of `CCOc1ccc(NC(=O)N(CCC(C)C)C2CCN(C(C)=O)CC2)cc1`, the “hERG current change (%, negative = inhibition) at 1uM” value is 7.21%.

In the case of `Cc1cc(CN2CCC(n3nccc3NC(=O)c3ccccc3Cl)CC2)cc(C)c1O`, the “hERG current change (%, negative = inhibition) at 1uM” value is -64.4%.

For `COc1ccc(-n2c(O)c(/C=C3\C=Nc4ccc(Br)cc43)c(=O)[nH]c2=O)cc1`, the “hERG current change (%, negative = inhibition) at 1uM” value is listed as 12%.

For the compound `C/C(=N/N1CCN(c2ccccc2)CC1)c1cccc([N+](=O)[O-])c1`, the “hERG current change (%, negative = inhibition) at 1uM” value is listed as 8.81%.

With `COC(=O)c1[nH]c2ccccc2c1NC(=O)C(C)N1CCOCC1` (stereo not drawn), the “hERG current change (%, negative = inhibition) at 1uM” value amounted to 9.91%.

As for `N=c1c(C(=O)NCC2CCCO2)cc2c(=O)n3ccccc3nc2n1Cc1ccccc1Cl` (stereo not drawn), the “hERG current change (%, negative = inhibition) at 1uM” value is -46.8%.

As for `Cc1cc(=O)oc2cc(OCC(=O)N3CCCC3)c(Cl)cc12`, the “hERG current change (%, negative = inhibition) at 1uM” value is given as 1.63%.

As for `CC(NC(=O)c1cccnc1)C(c1cccs1)N1CCN(C)CC1` (stereo not drawn), the “hERG current change (%, negative = inhibition) at 1uM” value is listed as 8.63%.

Turning to `CC(=O)NNS(=O)(=O)c1ccc(-c2cc(C(F)(F)F)n(C)n2)s1`, the “hERG current change (%, negative = inhibition) at 1uM” value is 2.67%.

As for `OCC1(Cc2ccc(Cl)cc2)CCN(Cc2ccc3nsnc3c2)CC1`, the “hERG current change (%, negative = inhibition) at 1uM” value is -6.01%.

For the compound `CC1(C)Cc2c(cnn2-c2ccc(F)cc2)C(NC(=O)c2ccoc2)C1` (stereo not drawn), the “hERG current change (%, negative = inhibition) at 1uM” value is recorded as -95.7%.

Take `CCOC(=O)c1c(CN2CCN(c3ccccc3)CC2)oc2ccc(O)cc12`: the “hERG current change (%, negative = inhibition) at 1uM” value is reported as 12.6%.

For the compound `O=c1c2c3c(sc2nc2n1CCCCC2)CCC3`, the “hERG current change (%, negative = inhibition) at 1uM” value was 10.9%.

As to `O=Nc1c(O)[nH]c2ccc(Cl)cc12`, the “hERG current change (%, negative = inhibition) at 1uM” value was 4.46%.

Turning to `OC1CCCN(CC(O)COC(c2ccccc2)c2ccccc2)C1` (stereo not drawn), the “hERG current change (%, negative = inhibition) at 1uM” value worked out at 1.02%.

`CCCCn1nnc(NC(=O)c2ccc(-c3ccccc3)cc2)n1`: the “hERG current change (%, negative = inhibition) at 1uM” value was 13.7%.

For the compound `CN(C)CCCOc1ccc2c(c1)Sc1ccccc1CC2=O.Cl`, the “hERG current change (%, negative = inhibition) at 1uM” value is -53.3%.

As for `Cc1onc(-c2c(Cl)cccc2Cl)c1C(=O)O/N=C(\C#N)c1ccccc1`, the “hERG current change (%, negative = inhibition) at 1uM” value is 7.14%.

Regarding `Cc1nc2ncnn2c(C)c1CCC(=O)N1CCc2ccccc21`, the “hERG current change (%, negative = inhibition) at 1uM” value was -66.3%.

In the case of `O=C(/C=C/c1ccccc1)NC(=S)Nc1ncccn1`, the “hERG current change (%, negative = inhibition) at 1uM” value is given as 14.1%.

With `COc1ccc(Cn2cc3c(-c4ccc(F)cc4)nnc-3c3cc(OC)c(OC)cc32)cc1`, the “hERG current change (%, negative = inhibition) at 1uM” value is listed as -75.6%.

For `CSCCC(=O)N1CCC(n2nccc2NC(=O)CCc2ccccc2)CC1`, the “hERG current change (%, negative = inhibition) at 1uM” value is listed as 5.02%.

For the compound `COC(=O)C1=CN(Cc2ccccc2)C=C(C(=O)OC)C1c1ccc(O)c(OC)c1`, the “hERG current change (%, negative = inhibition) at 1uM” value is 17.4%.

Consider `O=C(NNC(=O)c1sc2cccc(Cl)c2c1Cl)Nc1ccccc1`, for which the “hERG current change (%, negative = inhibition) at 1uM” value was 13.9%.

As for `CCOC(=O)N1CCN(Cc2nc(N)nc(Nc3ccc(Cl)cc3)n2)CC1`, the “hERG current change (%, negative = inhibition) at 1uM” value is -22.7%.

For `O=[N+]([O-])/C(C(Cl)=C(Cl)Cl)=C(\Sc1ccccc1)N1CCCCC1`, the “hERG current change (%, negative = inhibition) at 1uM” value was -3.16%.

Consider `Oc1ccc(C[C@H]2CNCCN2CCc2cccc(F)c2)cc1`, for which the “hERG current change (%, negative = inhibition) at 1uM” value is on record as 7.34%.

`CCN(CC1CCCN(CCc2cccc(F)c2)C1)C(=O)c1ccc(CSC)o1` (stereo not drawn): the “hERG current change (%, negative = inhibition) at 1uM” value is on record as -52%.

Regarding `O=C(c1cccc(C(F)(F)F)c1)C1CCCN(Cc2cccn2-c2ncccn2)C1` (stereo not drawn), the “hERG current change (%, negative = inhibition) at 1uM” value is given as -105%.

As for `COc1ccccc1C(=O)Nc1ccon1`, the “hERG current change (%, negative = inhibition) at 1uM” value was determined as -0.0061%.
